# Article PMC5540273 (PLoS ONE, 2017)
# “And” between values parts separate entries of the source, which are not always exact repeats. Identical values can stand only once. Like-named read-outs stand apart in the source and are kept apart here.
# Key:
# CDK4-cyclinD3 = conditions: concentration: 1 μM, replicates: in singlicate; n = 1
# CDK4 = conditions: concentration: 1 μM, replicates: in singlicate, n = 1
# CDK5 = conditions: concentration: 1 μM, replicates: in singlicate; n = 1
# CDK7 = conditions: concentration: 1 μM, replicates: in singlicate, n = 1
# CDK8 = conditions: concentration: 1 μM, replicates: in singlicate, n = 1
# CDK9 = conditions: concentration: 1 μM, replicates: in singlicate, n = 1
# CDKL1 = conditions: concentration: 1 μM, replicates: in singlicate, n = 1
# CDKL2 = conditions: concentration: 1 μM, replicates: in singlicate, n = 1
# CDKL3 = conditions: concentration: 1 μM, replicates: in singlicate; n = 1
# CDKL5 = conditions: concentration: 1 μM, replicates: in singlicate; n = 1
# CHEK1 = conditions: concentration: 1 μM, replicates: in singlicate, n = 1
# CHEK2 = conditions: concentration: 1 μM, replicates: in singlicate, n = 1
# CIT = conditions: concentration: 1 μM, replicates: in singlicate, n = 1
# CLK1 = conditions: concentration: 1 μM, replicates: in singlicate, n = 1
# CLK2 = conditions: concentration: 1 μM, replicates: in singlicate, n = 1
# CLK3 = conditions: concentration: 1 μM, replicates: in singlicate, n = 1
# CLK4 = conditions: concentration: 1 μM, replicates: in singlicate, n = 1
# CSF1R-autoinhibited = conditions: concentration: 1 μM, replicates: in singlicate, n = 1
# CSF1R = conditions: concentration: 1 μM, replicates: in singlicate, n = 1
# CSK = conditions: concentration: 1 μM, replicates: in singlicate; n = 1
# 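Also: KINOMEscan kinase panel screen.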
structure (smiles),measurement,setting,value
O=C(NOCC1CC1)c1ccc(F)c(F)c1Nc1ccc(I)cc1Cl,%Inh,CDK4-cyclinD3,0%
same,%Inh,CDK4,0%
same,%Inh,CDK5,5%
same,%Inh,CDK7,0%
same,%Inh,CDK8,0%
same,%Inh,CDK9,0%
same,%Inh,CDKL1,0%
same,%Inh,CDKL2,0%
same,%Inh,CDKL3,20%
same,%Inh,CDKL5,0%
same,%Inh,CHEK1,0%
same,%Inh,CHEK2,21%
same,%Inh,CIT,0%
same,%Inh,CLK1,0%
same,%Inh,CLK2,3%
same,%Inh,CLK3,0%
same,%Inh,CLK4,0%
same,%Inh,CSF1R-autoinhibited,0%
same,%Inh,CSF1R,0%
same,%Inh,CSK,0%
NCCNS(=O)(=O)c1ccc(-c2ccnc3[nH]ccc23)cc1 [GSK977617],%Inh,CDK4-cyclinD3,0%
same,%Inh,CDK4; 1 µM,34% and 27%
same,%Inh,CDK5,0%
same,%Inh,CDK7; 1 µM,85% and 74%
same,%Inh,CDK8; 1 µM,20% and 19%
same,%Inh,CDK9; 1 µM,5% and 26%
same,%Inh,CDKL1; 1 µM,10% and 1%
same,%Inh,CDKL2; 1 µM,0% and 8%
same,%Inh,CDKL3,0%
same,%Inh,CDKL5,0%
same,%Inh,CHEK1; 1 µM,8% and 21%
same,%Inh,CHEK2; 1 µM,72% and 63%
same,%Inh,CIT; 1 µM,65% and 48%
same,%Inh,CLK1; 1 µM,95.5% and 95.4%
same,%Inh,CLK2; 1 µM,94.8% and 95.5%
same,%Inh,CLK3; 1 µM,64% and 83%
same,%Inh,CLK4; 1 µM,97.7% and 96%
same,%Inh,CSF1R-autoinhibited; 1 µM,11% and 0%
same,%Inh,CSF1R; 1 µM,46% and 19%
same,%Inh,CSK,0%
CSc1ccc(-c2cc3ncnc(SCC(=O)O)c3s2)cc1,%Inh,CDK4-cyclinD3,0%
same,%Inh,CDK4,0%
same,%Inh,CDK5,22%
same,%Inh,CDK7,25%
same,%Inh,CDK8,0%
same,%Inh,CDK9,33%
same,%Inh,CDKL1,4%
same,%Inh,CDKL2,0%
same,%Inh,CDKL3,0%
same,%Inh,CDKL5,0%
same,%Inh,CHEK1,0%
same,%Inh,CHEK2,2%
same,%Inh,CIT,1%
same,%Inh,CLK1,0%
same,%Inh,CLK2,0%
same,%Inh,CLK3,0%
same,%Inh,CLK4,0%
same,%Inh,CSF1R-autoinhibited,17%
same,%Inh,CSF1R,18%
same,%Inh,CSK,0%
COc1ccc(Nc2ncc(C#N)c(Nc3ccccc3C(N)=O)n2)cc1N1CCN(C)CC1.Cl [GSK1558669],%Inh,CDK4-cyclinD3,90%
same,%Inh,CDK4,93.9%
same,%Inh,CDK5,99.7%
same,%Inh,CDK7,99.8%
same,%Inh,CDK8,0%
same,%Inh,CDK9,72%
same,%Inh,CDKL1,89%
same,%Inh,CDKL2,94.7%
same,%Inh,CDKL3,0%
same,%Inh,CDKL5,29%
same,%Inh,CHEK1,100%
same,%Inh,CHEK2,78%
same,%Inh,CIT,69%
same,%Inh,CLK1,99.8%
same,%Inh,CLK2,99.3%
same,%Inh,CLK3,85%
same,%Inh,CLK4,99.7%
same,%Inh,CSF1R-autoinhibited,67%
same,%Inh,CSF1R,99.9%
same,%Inh,CSK,85%
N#Cc1c(N2CCOCC2)sc(-c2ccn[nH]2)c1-c1ccc(Cl)cc1,%Inh,CDK4-cyclinD3,2%
same,%Inh,CDK4,29%
same,%Inh,CDK5,15%
same,%Inh,CDK7,43%
same,%Inh,CDK8,0%
same,%Inh,CDK9,0%
same,%Inh,CDKL1,0%
same,%Inh,CDKL2,0%
same,%Inh,CDKL3,0%
same,%Inh,CDKL5,0%
same,%Inh,CHEK1,15%
same,%Inh,CHEK2,15%
same,%Inh,CIT,24%
same,%Inh,CLK1,6%
same,%Inh,CLK2,0%
same,%Inh,CLK3,16%
same,%Inh,CLK4,0%
same,%Inh,CSF1R-autoinhibited,8%
same,%Inh,CSF1R,34%
same,%Inh,CSK,17%
O=c1cc(N2CCOCC2)nc2n(Cc3cccc4ccccc34)ccn12 [GSK2333389],%Inh,CDK4-cyclinD3,0%
same,%Inh,CDK4,0%
same,%Inh,CDK5,0%
same,%Inh,CDK7,0%
same,%Inh,CDK8,13%
same,%Inh,CDK9,1%
same,%Inh,CDKL1,0%
same,%Inh,CDKL2,4%
same,%Inh,CDKL3,0%
same,%Inh,CDKL5,0%
same,%Inh,CHEK1,20%
same,%Inh,CHEK2,0%
same,%Inh,CIT,9%
same,%Inh,CLK1,48%
same,%Inh,CLK2,3%
same,%Inh,CLK3,0%
same,%Inh,CLK4,31%
same,%Inh,CSF1R-autoinhibited,0%
same,%Inh,CSF1R,4%
same,%Inh,CSK,0%
CCCCCc1nc2c(N)ncnc2n1CCCCC [SKF-97255],%Inh,CDK4-cyclinD3,0%
same,%Inh,CDK4,13%
same,%Inh,CDK5,0%
same,%Inh,CDK7,2%
same,%Inh,CDK8,8%
same,%Inh,CDK9,0%
same,%Inh,CDKL1,26%
same,%Inh,CDKL2,0%
same,%Inh,CDKL3,16%
same,%Inh,CDKL5,7%
same,%Inh,CHEK1,0%
same,%Inh,CHEK2,0%
same,%Inh,CIT,9%
same,%Inh,CLK1,24%
same,%Inh,CLK2,14%
same,%Inh,CLK3,3%
same,%Inh,CLK4,17%
same,%Inh,CSF1R-autoinhibited,0%
same,%Inh,CSF1R,17%
same,%Inh,CSK,0%
